Measurements taken from PubChem BioAssay AID488835 (Broad Institute, 2010).
Out of some 1,400 compounds screened, about 140 (10%) were called active.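 How the source made its calls: active means Half-maximal inhibitory dose from the fit at or below ten times the top valid tested dose; inconclusive means Invalid fit, or flat curve showing 30 to 70% inhibition; inactive means the rest.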 Not all results are given here. Entries with a potency or affinity are not part of this list.

Each compound was assayed against Lysine-specific demethylase 4C (Homo sapiens) (UniProt Q9H3R0) (assay: inhibition of JMJD2C H3K9me3 demethylation – biochemical, DELFIA europium, cherry-picked samples, dose response (AID 488835;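 further: signal is the H3K9me2 demethylation product detected by a dimethyl-specific antibody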)). Conditions: GST-JMJD2C(1-420); series mostly up to 6 µM; activity change, negative = inhibition: at the top concentration.
Sequence of Lysine-specific demethylase 4C (Homo sapiens) (Q9H3R0 1-420 limits assumed): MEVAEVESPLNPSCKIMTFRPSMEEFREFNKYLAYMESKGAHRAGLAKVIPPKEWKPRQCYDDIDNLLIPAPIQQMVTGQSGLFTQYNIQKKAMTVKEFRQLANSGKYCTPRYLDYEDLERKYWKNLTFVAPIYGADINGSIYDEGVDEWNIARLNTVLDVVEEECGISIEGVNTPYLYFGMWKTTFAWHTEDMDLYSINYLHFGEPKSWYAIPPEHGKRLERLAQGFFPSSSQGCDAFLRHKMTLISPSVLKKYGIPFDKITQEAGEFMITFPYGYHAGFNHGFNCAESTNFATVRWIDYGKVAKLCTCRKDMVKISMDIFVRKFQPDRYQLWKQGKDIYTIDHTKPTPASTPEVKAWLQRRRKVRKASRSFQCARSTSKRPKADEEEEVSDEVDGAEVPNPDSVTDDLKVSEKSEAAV

Activity change, negative = inhibition, inactive:
Cc1cccn2c(=O)c(C(=O)NC3CC(C)CC(C)(C)C3)c(O)nc12 (stereo unspecified) -4.7%, Cc1cccc(NC(=O)C2CCN(S(=O)(=O)c3cccc4nsnc34)CC2)n1 1.5%, CCOc1ccc(NCc2nnc(SCC(=O)Nc3cc(C)on3)n2-c2ccccc2OC)cc1 2.44%, CC(=O)Nc1ccc(NC(=O)CSc2ncnn2-c2ccccc2)cc1 -0.718%, COCCNC(=S)N1CCN(C)CC1 -0.745%, C/C(=N\N1CCN(c2ccccc2)CC1)c1ccncc1 -0.735%, COc1ccc(OC)c(/C=N/NC(=O)CNC(=O)c2ccc(S(=O)(=O)N3CCOCC3)cc2)c1 -0.0536%, COc1ccc(OCC(=O)N/N=C/C(C)=C/c2ccco2)c(Br)c1 -10.9%, CC(C)(C)n1nnnc1C(c1cccnc1)N1CCN(c2ccccc2)CC1 (stereo unspecified) 4.33%, Cc1cccc(N2CCN(C(=O)c3ccc(CS(=O)(=O)c4ccccc4C)o3)CC2C)c1 (stereo unspecified) -3.17%, Cc1ccc(C(O)(C(=O)NNc2ccccn2)c2ccc(C)cc2)cc1 0.26%, Cc1ccc(C)c(N(C(=O)c2csnn2)C(C(=O)NC2CCCC2)c2cccnc2)c1 (stereo unspecified) -1.11%, CN(c1cccc(Cl)c1)S(=O)(=O)c1cccc(C(=O)Nc2ccc3c(c2)CCC3)c1 0.113%, O=C(O)COc1ccc(NC(=O)C(c2ccccc2)c2ccccc2)cc1 1.53%, Cc1ccc(-n2nnc3c(SCC(=O)NCC4CCCO4)ncnc32)cc1 (stereo unspecified) 8.21%, Cc1ccc(CNC(=O)Cc2ccc(-c3ccccc3)cc2)cc1 -0.123%, CC(=O)c1sc(NC(=O)c2ccc(C)cc2)nc1C 1.55%, NCCN1CCN2C(=O)CN(C(=O)c3ccccc3)CC12 (stereo unspecified) -1%, CC(CC(=O)Nc1cc([N+](=O)[O-])ccc1Cl)c1ccccc1 (stereo unspecified) -1.51%, COc1ccc(NC(=O)CCN2CCCCCC2)cc1 -0.0182%, COc1ccc(N(CC(=O)Nc2ccc(S(=O)(=O)N3CCCC3)cc2)S(C)(=O)=O)cc1OC 1.62%, Cc1ccc(NC(=O)c2ccc(OC(=O)CCN3C(=O)c4ccccc4C3=O)cc2)cc1 -0.588%, Cc1ccc(NC(=O)CSc2nnc(-c3cccs3)n2Cc2ccco2)cc1 7.83%, COc1ccc(N2CCN(C(=O)CSc3nnc(-c4cccnc4)n3-c3ccccc3)CC2)cc1 0.58%, COc1cc(S(=O)(=O)N(Cc2cccs2)CC2CCCO2)ccc1-n1cnnn1 (stereo unspecified) -8.7%, CCOC(=O)c1sc2nc(N3CCOCC3)c3c(c2c1N)CCN(Cc1ccccc1)C3 3.71%, CCOC(=O)c1c(C)[nH]c(C)c1S(=O)(=O)N(C)CC(=O)N(C)Cc1ccccc1 1.88%, CCOC(=O)c1c(S(=O)(=O)N2CCN(c3ccc(F)cc3)CC2)c(C)n(C)c1C -2.99%, C[C@H]1CN([C@@H](C)CO)C(=O)c2cccc(NS(=O)(=O)c3ccc(F)cc3)c2O[C@H]1CN(C)S(=O)(=O)c1cn(C)cn1 -2.25%, Cc1ccc(C(=O)CN2C(=O)C(=O)N(Cc3ccccc3)C2=O)cc1 1.89%, COc1cccc(/C=C/C(=O)OCC(=O)NCc2ccc(Cl)cc2)c1 0.388%, O=C(Nc1c(Cl)cccc1Cl)c1cc(-c2ccco2)on1 4.55%, Cc1ccc(C(=O)NCc2ccco2)cc1Br -7.8%, Cc1ccc(S(=O)(=O)N(C)C[C@@H]2Oc3ccc(NC(=O)Cn4cnnn4)cc3C(=O)N([C@@H](C)CO)C[C@H]2C)cc1 4.47%, CCn1c(CNC(=O)Cc2ccc(OC)cc2)nnc1SCC(=O)NC1CCCCC1 0.869%, CCn1nnnc1SCC(=O)NCc1cccs1 4.72%, CC(C)CC(=O)Nc1ccccc1N1CCOCC1 5.48%, Cc1ccccc1-c1ccc(=O)n(CC(=O)Nc2ccc(N3CCOCC3)cc2)n1 -3.19%, CC1Oc2ccccc2N(Cc2ccccc2Cl)C1=O (stereo unspecified) -6.49%, CCOC(=O)C1=C(CSc2nc(-c3ccncc3)ccc2C#N)OC(N)=C(C#N)C1c1cccnc1 (stereo unspecified) 6.47%, CCn1c(SCC(=O)NCC(=O)Nc2ccc(F)cc2)nnc1-c1ccncc1 6.22%, Cc1nc2sc(C(c3cccc(F)c3)N3CCOCC3)c(O)n2n1 (stereo unspecified) 17.7%, Cc1cc(=S)c2cccc(C)c2[nH]1 -4.31%, CC(C)CC1c2[nH]c3ccccc3c2CCN1C(=O)c1cnccn1 (stereo unspecified) 0.531%, Cc1noc(C)c1S(=O)(=O)N(C)C[C@H]1Oc2c(cccc2N(C)C)C(=O)N([C@H](C)CO)C[C@@H]1C 0.203%, CCOC(=O)c1c(C)[nH]c(C(=O)CN2CCOCC2)c1C 1.01%, FC(F)(F)c1cccc(NCc2cn3cccnc3n2)c1 0.0929%, Cc1ccc(OCc2nnnn2-c2ccccc2)cc1 7.63%, O=C(Nc1cccnc1)c1ccccc1Oc1ccccc1 6.39%, Cc1nnc(N(C)C(=O)c2ccccn2)s1 1.59%, CCOc1cc(NC(=S)NCCOC)c(OCC)cc1NC(=O)c1cccs1 0.117%, O=C(COc1c(CO)cc(Br)cc1CO)NC1CCCc2ccccc21 (stereo unspecified) 1.18%, CCOC(=O)N1CCN(C(=S)NC(C)(C)C)CC1 2.56%, Cc1cccc(CN2CCC(Oc3ccc(C(=O)N4CCCC4)cc3)CC2)n1 0.665%, CCOC(=O)c1c(S(=O)(=O)N2CCCC(C(=O)Nc3ccc(C)cn3)C2)c(C)n(C)c1C (stereo unspecified) 1.81%, CCOC(=O)c1c(S(=O)(=O)NCC(=O)Nc2cccc(C)c2C)c(C)n(C)c1C 0.0665%, CCCCCCC(=O)N1CCN(c2cc3c(cc2F)c(=O)c(C(=O)O)cn3CC)CC1 2.64%, c1csc(Cn2nnnc2CN2CCN(c3nc4ccccc4s3)CC2)c1 4.59%, O=C(NCc1nnc(SCC(=O)N2CCCC2)o1)c1c(F)cccc1Cl 7.98%, CCC(=O)Nc1cc2c(C)cc(=O)oc2cc1C 2.25%, COc1ccc(C(=O)Nc2ncc3c(n2)CC(c2ccco2)CC3=O)cc1 (stereo unspecified) -3.57%, O=C(Nc1ccc(-c2csc(Nc3ccc(Cl)cc3)n2)cc1)c1ccccc1 -0.901%, C[C@H]1CN([C@@H](C)CO)C(=O)c2cc(NC(=O)C3CCCCC3)ccc2O[C@H]1CN(C)S(=O)(=O)c1ccccc1 2.4%, COC(=O)[C@]1(C)N[C@H](CN(C)S(=O)(=O)c2ccc(C)cc2)[C@@H]2C(=O)N(Cc3ccccc3)C(=O)[C@@H]21 -6.44%, O=c1oc2ccccc2c(O)c1C=NCc1ccccn1 4.68%, Cc1ccc(Nc2nc3nonc3nc2N(C)C)cc1 15.1%
